An excerpt weighted towards active compounds, which were near 19% of everything screened.
KB-3-1 cytotox: KB-3-1 parental cell cytotoxicity. KB-3-1 viability, CellTiter-Glo ATP luminescence, 72 h. Potency, µM (top dose mostly 46.1 µM), usual class: cytotoxic. 400,000 tested, 1.4% active. AID 1347075; also: nearly all actives have a fitted effect of over 60% in size
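Multi-concentration cytotoxicity screen in KB-3-1 cells grown in DMEM lacking phenol red with 10% FBS. After 72 h at 37 °C with compound, ATP-dependent luminescence was recorded.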
KB-V1 cytotox: kills drug-selected multidrug resistant KB-V1 cells; KB-V1 MDR cells viability, CellTiter-Glo, 72 h; Potency, µM (titrated, usually from 46.1 µM), most hits filed as cytotoxic; 400,000 tested, 3.4% active; AID 1347076; also: nearly all actives have a fitted effect of over 60% in size
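KB-V1 MDR subline cells in DMEM (phenol-red free, 10% FBS) exposed to compounds in qHTS concentration series for 72 h at 37 degrees C. Viability read by CellTiter-Glo luminescence; concentration-effect curves fitted after normalization and correction.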
HT1080 IDH1KD tx: HT-1080 IDH1 knockdown cell toxicity (counter line); HT-1080 IDH1 knockdown viability, ATP luminescence, 48 h; Potency, µM (top dose mostly 46.1 µM), most hits filed as cytotoxic; 360,000 tested, 2% active; AID 686971
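Luminescent ATP read-out (CellTiter-Glo, 10 min at room temperature) after 48 h compound exposure at 37 °C gave viability of IDH1-knockdown HT-1080 cells. Activity was normalised to DMSO and cell-free wells, then fitted as concentration-response curves.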
HT1080NT lethal: kills 2HG-producing HT-1080-NT fibrosarcoma cells | HT-1080-NT fibrosarcoma viability, CellTiter-Glo ATP luminescence, 48 h | Potency, µM (doses to about 46.1 µM), actives largely listed as cytotoxic | 360,000 tested, 1.6% active;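 also: NT is the 2HG producing partner of a matched IDH1 knockdown line; nearly all actives have a fitted effect of over 55% in size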
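750 cells/well, RPMI + 5% FBS; 2 h settle, compound pin-transfer, 48 h at 37 degrees C. CellTiter-Glo 10 min RT, luminescence. Normalized to DMSO and media-only wells.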
DT40 TDP1 CPT: DT40-hTDP1 cell growth loss with CPT; chicken DT40 Tdp1-/-;hTDP1 cells + 20 nM CPT, ATP luminescence, 48 h; Potency, µM (top dose mostly 46.2 µM), most hits filed as inhibitors; 420,000 tested, 12% active; also: nearly all actives have a fitted effect of over 55% in size
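Chicken DT40 Tdp1-/- cells complemented with human TDP1, 400 cells/well, exposed to compounds plus 20 nM camptothecin for at least 48 h at 37 C; viability read as ATP content by CellTiter-Glo luminescence.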
TDP1 cell noCPT: qHTS for Inhibitors of human tyrosyl-DNA phosphodiesterase 1 (TDP1): qHTS in cells in absence of CPT | 420,000 tested, 15% active | AID 686978, 2013 | Potency, µM (series often up to 46.2 µM), actives largely listed as inhibitors | DT40 Tdp1-/- hTDP1 cells, no CPT, ATP luminescence, 48 h; also: nearly all actives have a fitted effect of over 55% in size
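Stably hTDP1-transfected Tdp1-null chicken DT40 cells were treated with library compounds minus camptothecin and grown for at least 48 hr at 37 °C, after which cellular ATP was quantified by luminescence.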
Numbers stand for hits; 0 = inactive; ? = inconclusive; - = no result given; ! = a repeat was not active; [ ] = remark or other dose. Calls follow the shape of the dose curve; as a rule, active = well fitted curve in the direction sought with a large enough effect; inconclusive = small, poorly fitted or top-dose-only effect, or another doubt; inactive = no such curve, though single readings can be large; an effect the other way counts as inactive or inconclusive.

SMILES	KB-3-1 cytotox	KB-V1 cytotox	HT1080 IDH1KD tx	HT1080NT lethal	DT40 TDP1 CPT	TDP1 cell noCPT
CCOC(=O)COc1cnc2ccccc2n1	0	0	0	0	0	0
Cc1cc2ncn(C(=O)N3CCCCCC3)c2cc1C	0	0	0	0	0	0
COC(=O)c1ccc(Nc2cc(C)nc3ccc(C)cc23)cc1	6.5µM	?	23µM	21µM	15µM	21µM
CC1Nc2ncnc(N3CCN(c4ccccc4)CC3)c2N(Cc2ccc(Br)cc2)C1=O (stereo not given)	?	?	?	0	?	21µM
Cc1cc(C)c(NC(=S)N(CCN2CCCCC2)Cc2ccco2)c(C)c1	0	?	0	0	?	16µM
OCCCNc1c2c(nc3cc(-c4ccc(Cl)cc4)nn13)CCC2	0	0	0	0	0	?
Cc1ccc(CCNC(=O)c2nn(C)c3c2CS(=O)(=O)c2ccccc2-3)cc1	0	0	0	0	?	?
O/N=C1\CCCc2oc3c(c21)CCCC3	0	0	0	0	0	0
COc1cccc(NC(=O)CSc2nc3c(oc4ccccc43)c(=O)[nH]2)c1	0	0	0	0	0	23µM
O=C(NC(=S)Nc1ccc2nc[nH]c2c1)c1ccccc1	?	0	0	0	0	0
O=C1OC(c2ccccc2)=C/C1=C\N1CCOCC1	0	?	0	0	23.1µM	?
CC1(C)OC2OC(C(=O)N/N=C/c3cc(Br)ccc3O)C3OC(C)(C)OC3C2O1 (stereo not given)	0	9.2µM	?	0	15µM	15µM
Cc1noc(/C=C/c2ccco2)c1S(=O)(=O)N1CCC(C(=O)Nc2ccc(F)c(Cl)c2)CC1	-	-	-	-	5.2µM	4.6µM
N#CCN1CCN(CCC(=O)Nc2ccc(OCc3ccccc3)cc2)CC1	0	0	0	0	0	23µM
CCOc1ccccc1CNC(=O)c1cc(-c2ccc(C)c(C)c2)nc2ccccc12	0	0	-	-	21µM	?
Nn1c(SCC(=O)N2CCCC2)nnc1-c1cccs1	0	0	0	0	0	0
CC(=O)OCCNc1cc(Sc2nc3ccccc3[nH]2)c2nonc2c1[N+](=O)[O-]	?	0	18µM	0	2.3µM	4.1µM
Nc1c(C(=O)c2ccccc2)sc2c1c(=O)[nH]c(=O)n2-c1ccccc1	0	15µM	0	0	0	0
Cc1cc(C)cc(-n2c(SCC(=O)Nc3ccccc3)nc3c(oc4ccccc43)c2=O)c1	0	0	-	-	15µM	?
O=S(=O)(NC1CC1)c1ccc(S(=O)(=O)N2CCCC3(CCCCC3)C2)cc1	0	0	0	0	13µM	?
c1ccc2c3c([nH]c2c1)CCNC3	0	0	0	0	0	0
CCOC(=O)c1ccccc1NC(=O)CSc1ncc(CO)n1Cc1ccc(C)cc1	0	0	-	-	14.6µM	0
O=C(CC(Nc1ccccc1)c1ccccc1)C1CC1 (stereo not given)	0	0	0	0	0	0
O=C1/C(=C/c2cccnc2)SC(=S)N1Cc1ccco1	13µM	20.6µM	?	0	23.1µM	20.6µM
COc1ccc(Cn2cc(CN3CCOCC3)nn2)cc1	0	0	0	0	0	0
SMILES	KB-3-1 cytotox	KB-V1 cytotox	HT1080 IDH1KD tx	HT1080NT lethal	DT40 TDP1 CPT	TDP1 cell noCPT
Cc1cncn1CCc1nc2c3ccccc3nc(SCC(=O)Nc3ccccc3F)n2n1	0	0	-	-	?	?
CCC1=C(c2ccc(C)cc2)S(=O)(=O)N=C1N1CCC(C(=O)NCc2ccc(C)cc2)CC1	0	0	-	-	?	?
COc1ccc(OC)c(NC(=O)/C=C/c2ccccc2[N+](=O)[O-])c1	0	0	0	0	0	?
CCCOc1c(OC)cccc1C1CC(=O)Nc2cc3c(cc21)OCO3 (stereo not given)	10µM	16µM	0[9.24 µM]	?	?	21µM
Cc1nc(NC(=O)c2ccccc2)sc1C1(C)CC(c2c(Cl)cccc2Cl)=NO1 (stereo not given)	?	0	0	0	23.1µM	?
Cc1oc(-c2ccc(C(=O)NCCC(C)C)cc2)nc1CN1CCc2ccccc21	7.31µM	?	-	-	-	-
